LDHA inh = qHTS assay for inhibitors of human lactate dehydrogenase | purified LDHA, NADH/diaphorase-resazurin fluorescence; hits give low values | activity change, % (values are at about 110 or 230 µM) | 480,000 compounds, 0.15% hits | AID 1347041, 2019; in the data active means activity change below about -30%; inconclusive means mostly about -25% to -30%;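 further: plate controls were DMSO wells for no effect and wells without enzyme for full effect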
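Remaining NADH was detected by diaphorase (0.133 mg/mL) converting 37 µM resazurin to fluorescent resorufin, read at 0 and 20 minutes. The preceding 5-minute room-temperature reaction used 2 nM LDHA, 0.2 mM sodium pyruvate and 0.06 mM NADH at pH 7.4.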
RORgamma inh = qHTS for inhibitors of ROR gamma transcriptional activity; Nuclear receptor ROR-gamma (Mus musculus), P51450; Drosophila S2 Gal4-RORgamma UAS-luciferase reporter, 20 h; Potency, µM (titrated, usually from 53.6 µM), without a hit: at the top dose activity change, negative = inhibition, actives largely listed as inhibitors; 310,000 compounds, 5.4% hits; AID 2551, 2010; further: potency means the concentration at half of the fitted maximal effect; nearly all actives have a fitted effect of over 60% in size
Target sequence (P51450 whole entry, looked up, the tested form may be a part): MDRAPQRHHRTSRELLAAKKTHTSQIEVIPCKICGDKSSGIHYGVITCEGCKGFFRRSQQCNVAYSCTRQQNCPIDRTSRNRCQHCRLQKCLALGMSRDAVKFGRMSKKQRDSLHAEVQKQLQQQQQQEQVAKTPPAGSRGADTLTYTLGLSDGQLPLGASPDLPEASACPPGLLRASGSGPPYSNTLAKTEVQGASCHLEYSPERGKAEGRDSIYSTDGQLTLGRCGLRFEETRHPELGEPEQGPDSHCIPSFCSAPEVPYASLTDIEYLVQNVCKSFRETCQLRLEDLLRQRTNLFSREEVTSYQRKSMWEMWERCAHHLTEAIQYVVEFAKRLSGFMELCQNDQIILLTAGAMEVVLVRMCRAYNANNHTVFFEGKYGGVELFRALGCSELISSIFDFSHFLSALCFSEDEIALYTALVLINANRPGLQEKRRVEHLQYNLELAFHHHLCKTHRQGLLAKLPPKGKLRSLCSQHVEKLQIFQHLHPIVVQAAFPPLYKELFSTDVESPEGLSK
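Luminescence from a UAS-regulated Photinus luciferase reporter in stably transfected Drosophila Schneider cells is measured; decreased signal marks ROR gamma inhibition. Fusion expression is induced by 700 uM copper sulfate for 20 hr.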
VP16 counter = VP16 counterscreen qHTS for inhibitors of ROR gamma transcriptional activity. Potency, µM (highest dose often 53.6 µM), for inactives: at the top dose activity, negative = inhibition, hits mostly inhibitors. Drosophila S2 Gal4-VP16 UAS-luciferase, luminescence, 20 h. 310,000 compounds, 3.5% hits;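 further: Gal4-VP16 expression switched on by copper sulfate through the metallothionein promoter; potency means the concentration at half of the fitted maximal effect; nearly all actives have a fitted effect of over 50% in size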
TDP1 cell CPT = qHTS for Inhibitors of human tyrosyl-DNA phosphodiesterase 1 (TDP1): qHTS in cells in presence of CPT; chicken DT40 Tdp1-/-;hTDP1 cells + 20 nM CPT, ATP luminescence, 48 h; Potency, µM (top dose mostly 46.2 µM), without a hit: at the highest dose activity change, negative = growth inhibition, hits mostly inhibitors; 420,000 compounds, 12% hits; further: potency means the concentration at half of the fitted maximal effect; nearly all actives have a fitted effect of over 55% in size
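Chicken DT40 Tdp1-/- cells stably complemented with human TDP1 were seeded at 400 cells/well in medium containing 20 nM camptothecin, exposed to pin-transferred compounds, and grown at 37 °C for at least 48 hr. Viability was read as ATP luminescence.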
TDP1 cell noCPT = qHTS for Inhibitors of human tyrosyl-DNA phosphodiesterase 1 (TDP1): qHTS in cells in absence of CPT | 420,000 compounds, 15% hits | DT40 Tdp1-/- hTDP1 cells, no CPT, ATP luminescence, 48 h | Potency, µM (titrated, usually from 46.2 µM), inactives show at the top dose activity change, negative = growth inhibition, usual class: inhibitors; further: potency means the concentration at half of the fitted maximal effect; nearly all actives have a fitted effect of over 55% in size
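Stably hTDP1-transfected Tdp1-null chicken DT40 cells were treated with library compounds minus camptothecin and grown for at least 48 hr at 37 °C, after which cellular ATP was quantified by luminescence.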
IL-1B inflam inh = qHTS for Inhibitors of Inflammasome Signaling: IL-1-beta AlphaLISA Primary Screen | THP-1 LPS/ATP IL-1B secretion, AlphaLISA, 16 h; hits give low values | activity change, % at 57.5 µM | 360,000 compounds, 4.7% hits; in the data active means activity change below about -50%; inconclusive means mostly about -30% to -49%
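Secreted IL-1B measured by AlphaLISA bead assay after 16 h compound exposure of THP-1 cells; compounds (final up to 57.5 uM) added 1 h before LPS (250 ng/mL) and ATP (1.25 mM) stimulation; lower signal means less secretion.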
* marks the source's active call; other numbers are inactive results; ? = inconclusive; . = no result shown; [ ] = remark or other dose. The list is not random: actives were taken first. Their share in the collection is about 18%. Unless noted, the call rests on the fitted dose curve; in most records, active means well fitted curve in the direction sought with a large enough effect; inconclusive means small, poorly fitted or top-dose-only effect, or another doubt; inactive means no such curve, though single readings can be large; an effect the other way counts as inactive or inconclusive. Unless noted, on the % scale 0 is the no-effect control and ±100 the full control effect.

SMILES	LDHA inh	RORgamma inh	VP16 counter	TDP1 cell CPT	TDP1 cell noCPT	IL-1B inflam inh
O=C(CNc1cccc2ccccc12)N/N=C/c1cccc(Oc2ccccc2)c1	8	?	?	?	26µM*	-7
COc1ccc2cc3c(N)nn(C(=O)c4ccccc4[N+](=O)[O-])c3nc2c1	-1	?	-21%	2.6µM*	2.3µM*	.
COc1ccccc1NC(=S)NC1CCCCC1	-7	4.5µM*	20µM*	2%	-14%	-16
O=C(NNc1nc2c(F)cccc2s1)C1COc2ccccc2O1 (stereo not given)	-1	2%	-2%	?	-9%	-13
CCOC(=O)c1c(C)oc2cc(Br)c(OC)cc12	-8	-2%	-9%	-2%	0%	17
Cc1ccc(NC(=O)Cn2cc(C(=O)c3cccs3)c3ccccc32)cc1C	-9	.	.	?	?	.
NC(=O)CN1CCC(NC(=O)c2ccc(Oc3ccccc3)cc2)CC1	0	.	.	.	.	.
O=S(=O)(NCCc1csc2nc(-c3ccc(Cl)cc3)nn12)c1cccs1	-4	.	.	18µM*	15µM*	.
COc1ccc(-c2nc3ccc(C)cn3c2Cc2cccc(F)c2)cc1OC	1	.	.	?	21µM*	-15
Cc1ccccc1-c1noc(-c2ccc(N3CCCC3)c([N+](=O)[O-])c2)n1	1	.	.	-9%	-14%	.
Nc1nc(Cl)cc(N2CCC(c3cc(-c4ccc(Cl)cc4)n[nH]3)CC2)n1	8	?	?	3.5µM*	2.8µM*	-6
O=C(Nc1ccccc1Cl)c1cc(S(=O)(=O)N2CCCCC2)ccc1N1CCOCC1	1	6%	-6%	?	23µM*	-23
COc1ccnc(CSC(N)=Nc2cccc(C(F)(F)F)c2)c1	5	6.3µM*	13µM*	12µM*	16µM*	-104*
COc1ccc(CNC(=O)NCc2ccc(OC)c(OC)c2)cc1OC	-2	-2%	-5%	-10%	-6%	30
Cc1nc2ccccc2nc1SCC(=O)Nc1ccccc1C(F)(F)F	-2	.	.	.	.	.
COC(=O)c1c(NC(=O)c2c(-c3ccccc3Cl)noc2C)sc2c1CCCC2	5	.	.	.	.	.
Cc1cc(C)cc(NC(=S)NNC(=O)C(N)=O)c1	1	.	.	.	.	.
CC(Sc1cn(CCNC(=O)c2ccccc2F)c2ccccc12)c1ccccc1 (stereo not given)	-2	.	.	?	21µM*	.
COc1ccc(OC)c(CCNC(=O)Cn2cccc2C(=O)c2ccccc2C)c1	-9	-2%	-5%	?	8.2µM*	0
COC(=O)c1cc(OC)c(OC)cc1NCC(=O)Nc1cccc(C(F)(F)F)c1	6	?	-7%	-29%	?	-12
CCN(CC)CCOc1ccc2c(c1)C(=O)c1cc(OCCN(CC)CC)ccc1-2	.	-1%	-6%	15µM*	10µM*	.
Cc1cccc(OC(=O)c2ccccc2Cl)c1C	-3	.	.	.	.	.
c1ccc(COc2ncnc3c2ncn3CCCNCC(c2ccccc2)c2ccccc2)cc1	-9	.	.	26µM*	16µM*	-94*
CCOC(=O)C1CCCN(C(=O)c2ccc3c(c2)N(Cc2ccccc2)C(=O)c2ccccc2S3=O)C1 (stereo not given)	-7	-2%	-14%[10 µM]	?	18µM*	0
Cc1ccsc1CNC(=O)c1ccccn1	3	.	.	.	.	.
SMILES	LDHA inh	RORgamma inh	VP16 counter	TDP1 cell CPT	TDP1 cell noCPT	IL-1B inflam inh
CCN(CC)c1ccc(NC(=O)Cn2cc3c(n2)CCC(C)C3)c(C)c1 (stereo not given)	2	-54%	11µM*	-2%	?	16
O=C(Nc1ccc2nc(SCc3ccc(I)cc3)sc2c1)c1ccc(Cl)cc1	-1	.	.	.	.	.
O=C(CCSc1ccc(Cl)cc1)N1CCN(S(=O)(=O)c2ccccc2)CC1	-7	.	.	21µM*	18µM*	-13
Cc1cccc(N(Cc2ccccc2)C(=O)c2ccc(C)c(S(=O)(=O)N3CCOCC3)c2)c1	1	.	.	16µM*	13µM*	0
CC(C)(C)c1ccc(-c2nc(SCC(=O)Nc3ccc(Cl)cc3)[nH]c(=O)c2C#N)cc1	-31*	.	.	-24%	-5%	.
O=C(NN=C1CCCC1)c1sc2ccccc2c1Cl	-8	11µM*	?	-6%	-8%	-3
CNC(=O)c1c(NC(=O)c2nc3ccccc3s2)sc2c1CCC2	.	7.1µM*	8.9µM*	.	.	.
COc1ccccc1C(=O)NC(=S)/C=C1/N(C)c2ccccc2C1(C)C	-4	4%	3%	?	?	?
COc1ccc(NC(=O)Nc2cccc3c2O[C@H](CN(C)Cc2ccc(-c4ccccc4)cc2)[C@@H](C)CN([C@H](C)CO)C3=O)cc1	-1	.	.	8.2µM*	12µM*	57
CC(C)(C)[C@H]1C=C(C(=O)N2CCN(Cc3ccc4c(c3)OCO4)CC2)O[C@@H](OCCCCO)C1	-1	38%	-5%	?	-18%	?
Cc1cc(N2CCN(C)CC2)nc2ccc(NC(=S)N3CCCCCC3)cc12	5	23%	9%	-4%	-30%	-5
CC(C)C(=O)Nc1ccc(C(=O)N/N=C/c2cc(Br)cc(Br)c2O)cc1	-3	?	?	7.3µM*	13µM*	141
N#Cc1cccc(NC(=O)c2nn(-c3ccccc3)c(=O)c3ccccc23)c1	-8	.	.	.	.	.
CCOCCCNC(=O)CSCc1nc(-c2ccc(OCC)cc2)oc1C	3	.	.	.	.	.
Cc1onc(-c2ccccc2Cl)c1C(=O)NCCCN1CCOCC1	0	-6%	3%	-22%	-17%	-3
Cc1ccc(CNC(Cc2c[nH]c3ccccc23)C(=O)O)cc1 (stereo not given)	-24	.	.	.	.	.
